{"source": "PubChem BioAssay (Tox21)", "note": "Where “and” joins values, the source holds several entries; their conditions need not be identical. Equal entries are not always repeated. Results filed as inconclusive are left out. Entries that show only a call come without a potency. A structure can be active in one record and inactive in another. Calls of active or inactive are those of the source. Unless noted, the call rests on the fitted dose curve. Potency means the concentration at half of the fitted maximal effect.", "data": [{"test_system": "not listed separately", "assay": "qHTS assay to identify small molecule agonists of the estrogen related receptor signaling pathway with the pleiotropic PPARgamma coactivator (PGC) from Tox21 10K library (AID 1224842; active means well fitted activation curve with a large enough effect in the repeat runs; further: nearly all actives have a fitted effect of over 15% in size)", "settings": "PGC/ERR reporter cell line, luciferase ONE-Glo, 18 h; series mostly up to 92.4 µM; activation: at the top concentration", "method_in_brief": "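Luminescence from One-Glo (30 min, room temperature) measured after PGC/ERR cells had 18 h at 37 C with pinned compound (23 nL in DMSO). Cells had been seeded at 2,000 per well and pre-incubated 6 h.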", "values": [{"smiles": "CC(=O)[O][Hg][c]1ccccc1", "Potency": "inactive"}, {"smiles": "CCNc1nc(Cl)nc(NCC)n1", "Potency": "inactive"}, {"smiles": "O=[N+]([O-])c1ccccc1O", "Potency": "inactive"}, {"smiles": "O=P1(N(CCCl)CCCl)NCCCO1", "note": "(centres undefined)", "Potency": "inactive"}, {"smiles": "CCOP(=S)(OCC)Oc1ccc2c(C)c(Cl)c(=O)oc2c1", "Potency": "inactive and 11.9 µM (active)"}, {"smiles": "COCC(=O)N(c1c(C)cccc1C)C(C)C(=O)OC", "note": "(centres undefined)", "Potency": "inactive"}, {"smiles": "COc1ccccc1N", "Potency": "inactive"}, {"smiles": "OCCOc1ccccc1", "Potency": "inactive"}, {"smiles": "C[C@]12CCC(=O)C=C1CC[C@@H]1[C@@H]2CC[C@]2(C)C(=O)CC[C@@H]12", "Potency": "inactive"}, {"smiles": "O=C(O)CCl", "Potency": "inactive"}, {"smiles": "COP(=O)(OC)C(O)C(Cl)(Cl)Cl", "note": "(centres undefined)", "Potency": "inactive"}]}, {"molecular_target": "Thyrotropin receptor (Homo sapiens) (UniProt P16473)", "sequence (P16473 whole entry, looked up)": "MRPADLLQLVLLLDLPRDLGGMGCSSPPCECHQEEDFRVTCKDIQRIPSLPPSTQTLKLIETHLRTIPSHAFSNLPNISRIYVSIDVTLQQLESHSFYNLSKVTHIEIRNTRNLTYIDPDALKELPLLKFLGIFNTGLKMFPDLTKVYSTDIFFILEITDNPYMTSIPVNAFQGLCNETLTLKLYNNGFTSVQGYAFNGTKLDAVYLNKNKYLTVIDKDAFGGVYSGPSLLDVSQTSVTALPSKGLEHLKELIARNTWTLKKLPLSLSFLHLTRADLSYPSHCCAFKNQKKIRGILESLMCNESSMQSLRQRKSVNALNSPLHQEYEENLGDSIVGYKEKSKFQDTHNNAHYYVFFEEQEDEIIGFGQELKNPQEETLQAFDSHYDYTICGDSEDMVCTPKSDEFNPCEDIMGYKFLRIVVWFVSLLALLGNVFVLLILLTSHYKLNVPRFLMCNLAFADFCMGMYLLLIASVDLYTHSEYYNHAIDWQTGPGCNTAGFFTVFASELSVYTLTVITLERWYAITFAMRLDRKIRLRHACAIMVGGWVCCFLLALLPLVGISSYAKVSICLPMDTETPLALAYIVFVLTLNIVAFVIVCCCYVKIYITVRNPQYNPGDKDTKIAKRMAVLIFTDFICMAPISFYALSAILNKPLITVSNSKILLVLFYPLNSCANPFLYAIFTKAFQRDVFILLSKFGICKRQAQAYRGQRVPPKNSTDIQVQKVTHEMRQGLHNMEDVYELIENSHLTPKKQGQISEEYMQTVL", "assay": "qHTS assay to identify small molecule agonists of the thyroid stimulating hormone receptor (TSHR) signaling pathway (AID 1224843); further: nearly all actives have a fitted effect of over 45% in size", "settings": "TSHR-HEK293 cells, cAMP HTRF, agonist mode, 30 min; series mostly up to 92.4 µM; activation: at the top concentration", "method_in_brief": "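Screening of the Tox21 10K collection used HEK293 cells engineered with TSHR at 800 cells per well. After a 30-min room-temperature compound exposure, HTRF cAMP reagents were added and fluorescence recorded 1 h later.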", "values": [{"smiles": "CC(=O)[O][Hg][c]1ccccc1", "Potency": "2.71 µM (active) and 770 nM (active) and 9.44 µM (active)"}, {"smiles": "Cc1cc(Cl)ccc1OCC(=O)O", "Potency": "inactive"}, {"smiles": "CCC(=O)C(CC(C)N(C)C)(c1ccccc1)c1ccccc1", "note": "(centres undefined)", "activation": "-24.3% [at 42.5 µM] (inactive)"}, {"smiles": "Nc1ccc(-c2ccc(N)cc2)cc1", "activation": "-18.7% [at 42.5 µM] (inactive)"}, {"smiles": "CCNc1nc(Cl)nc(NCC)n1", "Potency": "inactive"}, {"smiles": "O=C(O)C(Cl)(Cl)Cl", "Potency": "inactive"}, {"smiles": "Cc1cc(-c2ccc(N)c(C)c2)ccc1N", "Potency": "1.35 µM (active)"}, {"smiles": "O=P1(N(CCCl)CCCl)NCCCO1", "note": "(centres undefined)", "Potency": "inactive"}, {"smiles": "CCOP(=S)(OCC)Oc1ccc2c(C)c(Cl)c(=O)oc2c1", "activation": "-6.96% [at 42.5 µM] (inactive)"}, {"smiles": "COCC(=O)N(c1c(C)cccc1C)C(C)C(=O)OC", "note": "(centres undefined)", "Potency": "inactive"}, {"smiles": "OCCOc1ccccc1", "Potency": "inactive"}, {"smiles": "C[C@]12CCC(=O)C=C1CC[C@@H]1[C@@H]2CC[C@]2(C)C(=O)CC[C@@H]12", "Potency": "inactive"}, {"smiles": "CC[N+](CC)(CC)CC", "Potency": "inactive"}, {"smiles": "O=C(O)CCl", "Potency": "inactive"}, {"smiles": "COP(=O)(OC)C(O)C(Cl)(Cl)Cl", "note": "(centres undefined)", "Potency": "inactive"}, {"smiles": "C1CCC(NC2CCCCC2)CC1", "Potency": "inactive"}, {"smiles": "Cc1cc(Cl)ccc1N", "Potency": "inactive"}, {"smiles": "CCCCCCCCCCCC(=O)O", "Potency": "inactive"}, {"smiles": "O=[N+]([O-])O", "Potency": "inactive"}, {"smiles": "CCCCCCCCn1cc[n+](C)c1", "Potency": "inactive"}, {"smiles": "CCCC[n+]1ccccc1", "Potency": "inactive"}, {"smiles": "Nc1ccc(Cl)cc1", "Potency": "inactive"}, {"smiles": "CC[n+]1ccccc1", "Potency": "inactive"}]}]}
